Reference: the supplement of paper PMC12350171
Where a name gives a salt, the structure may show the parent alone.

System: Haemophilus parainfluenzae
Experiment: growth AUC normalised to DMSO control (fraction of control); higher = less growth inhibition, active = hit call of the paper
Conditions: 20 µM;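 active = AUC significantly below DMSO controls by Student t-fit with adjusted P under 0.01; inactive = not significantly reduced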
Method in brief: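 Pathogens passaged twice anaerobically were inoculated at a starting OD578 of 0.01 into pre-reduced mGAM plates with drug at 20 μM and 1% DMSO, sealed with breathable membranes. Haemophilus parainfluenzae medium was supplemented with hemin and NAD. OD578 was read hourly for 24 h, with three biological replicates. Growth-curve AUC was computed by the trapezoidal rule up to the exponential-to-stationary transition and normalised to DMSO controls on the same plate.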

Compound	growth AUC normalised to DMSO control
Clc1cccc(Cl)c1NC1=NCCN1 [Clonidine hydrochloride]	0.978 (inactive)
C[C@]12CC[C@H]3C(=CCc4cc(O)ccc43)[C@@H]1CCC2=O [Equilin]	1.02 (inactive)
C[N+](C)(CCOc1ccccc1)Cc1ccccc1.O=C([O-])c1cc2ccccc2cc1O [Bephenium hydroxynaphthoate]	1.04 (inactive)
CC(=O)SCC(Cc1ccccc1)C(=O)NCC(=O)OCc1ccccc1 (stereo not drawn) [Racecadotril]	0.986 (inactive)
CCn1cc(C(=O)O)c(=O)c2cc(F)c(N3CCNCC3)nc21 [Enoxacin]	0.0701 (active)
O=C1Nc2ccc(Cl)cc2[C@@](C#CC2CC2)(C(F)(F)F)O1 [Efavirenz]	0.991 (inactive)
COc1ccccc1N1CCN(CCCCNC(=O)c2ccc3ccccc3c2)CC1	0.997 (inactive)
O=C(O)c1cc(/N=N/c2ccc(S(=O)(=O)Nc3ccccn3)cc2)ccc1O [Sulfasalazine]	1.04 (inactive)
CCSc1ccc2c(c1)N(CCCN1CCN(C)CC1)c1ccccc1S2 [Thiethylperazine maleate]	1.02 (inactive)
CC(C(=O)O)c1ccc(C(=O)c2cccs2)cc1 (stereo not drawn) [Suprofen]	0.987 (inactive)
Cc1nc2ccccn2c(=O)c1CCN1CCC(C(=O)c2ccc(F)cc2)CC1 [Pirenperone]	0.982 (inactive)
O=C(CCCCCCC(=O)Nc1ccccc1)NO [Vorinostat]	1.07 (inactive)
CCCCCN(C)CCC(O)(P(=O)(O)O)P(=O)(O)O [Ibandronate sodium]	0.995 (inactive)
